Inconclusive results are not listed. Active and inactive are the calls of the source. The call rests on the fitted dose curve; in most records, active means well fitted curve in the direction sought with a large enough effect; inconclusive means small, poorly fitted or top-dose-only effect, or another doubt; inactive means no such curve, though single readings can be large; an effect the other way counts as inactive or inconclusive.

Test [1] has as its target alpha-glucosidase (Oryza sativa, rice) (UniProt Q653V4). The experiment in a line: Counterscreen for Glucocerebrosidase Inhibitors: qHTS Assay for Rice alpha-Glucosidase at pH 5.0 (AID 997). Put shortly:
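Rice alpha-glucosidase (4 nM final) with 400 uM 4-methylumbelliferyl-alpha-D-glucopyranoside in citrate buffer pH 5.0, 20 min at room temperature, stopped at pH 10; fluorescence 365/440 nm, compounds 0.7 nM–77 uM, AC50 from Hill fits.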

Test [2] concerns the target DNA repair nuclease/redox regulator APEX1 (Homo sapiens) (UniProt P27695). The test can be described thus: qHTS Validation Assay for Inhibitors of the Human Apurinic/apyrimidinic Endonuclease 1 (APE1) (AID 1705;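 further: TAMRA fluorescence gain over two minutes as APE1 cuts a quenched THF abasic duplex; series mostly up to about 57 µM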). In outline:
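Fluorogenic double-stranded THF abasic-site substrate (5'-TAMRA/3'-BHQ-2), 50 nM final. Enzyme preincubated with compound 15 min at room temperature, then substrate added. Kinetic fluorescence (ex 525/em 598 nm) read three times at 60 s intervals; activity taken as third-minus-first read difference.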
On the technique in general: In qHTS, concentration-response curves come from the screen itself.

A short description of test [3]: Counterscreen for APE1 Inhibitors: Fluorescent Dye Displacement Validation Assay (AID 1707). In outline: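 Thiazole Orange (250 nM) bound to 50 nM TAMRA-labelled dsDNA with tetrahydrofuran abasic site; displacement by DNA-binding compounds lowers fluorescence. Buffer 50 mM Tris-HCl pH 7.5, 50 mM NaCl, 2 mM MgCl2, 0.01% Tween-20; endpoint read at 480/540 nm.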
Background: A counterscreen serves to expose hits that act by an unwanted route or on another target.

The target in test [4] is Endonuclease 4 (Escherichia coli (strain K12)) (UniProt P0A6C1). The test can be described thus: Counterscreen for APE1 Inhibitors: qHTS Validation Assay for Inhibitors of Endonuclease IV (AID 1708). Put shortly: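 2 nM enzyme was preincubated with compounds for 15 min at room temperature in 50 mM Tris-HCl pH 7.5, 50 mM NaCl, 2 mM MgCl2, 1 mM DTT, 0.01% Tween-20. 50 nM THF-abasic TAMRA/BHQ-2 duplex substrate started the reaction.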

Test [5] can be described thus: qHTS for differential inhibitors of proliferation of Plasmodium falciparum line 7G8 (AID 1815).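 Further: parasite growth measured after three days of incubation.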 Further: potency means the concentration at half of the fitted maximal effect.
Test [6] can be described thus: qHTS for differential inhibitors of proliferation of Plasmodium falciparum line GB4 (AID 1816).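 Further: parasite growth measured after 72 h incubation.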 Further: potency means the concentration at half of the fitted maximal effect. The note with it: Potency: Plasmodium falciparum GB4 proliferation inhibition.
Test [7] is described as follows: qHTS for differential inhibitors of proliferation of Plasmodium falciparum line 3D7 (AID 1876). Further: potency means the concentration at half of the fitted maximal effect.
The nature of test [8]: qHTS for differential inhibitors of proliferation of Plasmodium falciparum line D10 (AID 1877).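 Further: parasites grown with compound for 72 h before DNA staining.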 Further: potency means the concentration at half of the fitted maximal effect.
The nature of test [9]: qHTS for differential inhibitors of proliferation of Plasmodium falciparum line Dd2 (AID 1882). Further: nearly all actives have a fitted effect of over 65% in size. Further: potency means the concentration at half of the fitted maximal effect. Conditions: Potency: Plasmodium falciparum Dd2 proliferation inhibition. In outline:
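SYBR Green I DNA fluorescence read-out, ex 485/em 535 nm. Signals were normalized to 0.29 uM artemisinin and DMSO wells, then corrected using vehicle-only plates flanking each stack. Parasite growth ran 72 h in erythrocytes before lysis.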

Test [10] can be described thus: qHTS for differential inhibitors of proliferation of Plasmodium falciparum line W2 (AID 1883).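 Further: parasites grown with compound for 72 h before lysis and staining.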 Further: potency means the concentration at half of the fitted maximal effect. The note with it: Potency: Plasmodium falciparum W2 proliferation inhibition.
Test [11] has as its target Alpha-galactosidase A (Homo sapiens) (UniProt P06280). The experiment in a line: Counterscreen for Glucocerebrosidase Inhibitors: qHTS Assay for Human alpha-Galactosidase at pH 4.5 (AID 992). In outline:
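Human enzyme (2 nM) with 80 uM 4-methylumbelliferyl alpha-D-galactopyranoside in 50 mM citric acid, 0.005% Tween-20, pH 4.5, 20 min at room temperature. Compounds 0.7 nM–77 uM; fluorescence Ex 365/Em 440 after pH 10 stop; AC50 from Hill fits.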

Sequence of DNA repair nuclease/redox regulator APEX1 (Homo sapiens) (P27695 whole entry, looked up): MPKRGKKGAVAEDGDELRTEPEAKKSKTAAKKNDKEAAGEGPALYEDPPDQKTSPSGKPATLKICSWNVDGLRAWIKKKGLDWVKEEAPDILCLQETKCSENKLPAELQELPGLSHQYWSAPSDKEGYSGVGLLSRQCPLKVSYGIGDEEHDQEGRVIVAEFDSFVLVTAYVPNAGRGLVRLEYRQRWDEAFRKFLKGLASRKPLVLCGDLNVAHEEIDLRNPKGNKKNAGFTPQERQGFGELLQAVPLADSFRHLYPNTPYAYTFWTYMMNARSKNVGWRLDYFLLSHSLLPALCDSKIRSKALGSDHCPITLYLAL
Sequence of Alpha-galactosidase A (Homo sapiens) (P06280 whole entry, looked up): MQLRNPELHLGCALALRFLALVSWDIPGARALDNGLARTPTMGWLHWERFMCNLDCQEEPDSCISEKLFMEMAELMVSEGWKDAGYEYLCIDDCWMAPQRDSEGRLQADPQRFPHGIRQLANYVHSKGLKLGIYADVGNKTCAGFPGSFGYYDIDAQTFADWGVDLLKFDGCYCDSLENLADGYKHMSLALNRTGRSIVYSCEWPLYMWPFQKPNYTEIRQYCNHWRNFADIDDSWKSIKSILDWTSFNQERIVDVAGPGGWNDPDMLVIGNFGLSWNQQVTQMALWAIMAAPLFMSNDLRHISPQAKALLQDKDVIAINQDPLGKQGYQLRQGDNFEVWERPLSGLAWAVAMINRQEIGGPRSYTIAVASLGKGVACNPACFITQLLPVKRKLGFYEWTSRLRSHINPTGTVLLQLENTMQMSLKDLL

As for `C[C@]12C=CC(=O)C=C1CC[C@H]1[C@@H]3C[C@@H](O)[C@](O)(C(=O)CO)[C@@]3(C)C[C@H](O)[C@@]12F`, the result in test [1] and in [3] was inactive. The Potency entry in [2], in test [4], in test [5], in test [6], in [7] and in [8] was “inactive” throughout. Also, the Potency result in [9] and in test [10] was “inactive” each time.
Take `CN(C)C/C=C(/c1ccc(Br)cc1)c1cccnc1`: the Potency entry in test [2] and in test [4] was “inactive” in each case. The Potency was 7.08 µM (active) in test [5]; 12.6 µM (active) in [6]; 10 µM (active) in test [7]; 11.2 µM (active) in test [8]; 7.08 µM (active) in test [10].
Consider `C(=C\c1ccccc1)/CN1CCN(C(c2ccccc2)c2ccccc2)CC1`, for which the outcome in test [11], in test [1] and in test [3] was inactive. Besides, the Potency entry in test [2] is “inactive”. Besides, the Potency was 3.98 µM (active) in test [5], 8.91 µM (active) in [6] and 11.2 µM (active) in test [9].
Take `COCCCC/C(=N\OCCN)c1ccc(C(F)(F)F)cc1`: the Potency result in test [2] and in [4] was “inactive” throughout. The call in test [3] was inactive. Moreover, the Potency is 10 µM (active) in [5], 5.62 µM (active) in test [6] and 2.24 µM (active) in test [10].
As for `CNCCCN1c2ccccc2CCc2ccccc21`, the result in test [11], in test [1] and in [3] was inactive. For the same compound, the Potency entry in test [2] and in test [4] was “inactive” in each case.
Regarding `Cc1nc2c([nH]1)c(=O)n(C)c(=O)n2Cc1ccco1`, the compound was classed as inactive in test [11], in test [1] and in [3]. Moreover, the Potency entry in test [2], in [5], in test [6], in test [7], in test [8] and in test [9] was “inactive” in each case. In addition, the Potency entry in test [10] is “inactive”.
With `CN(C)C(=O)Oc1cccc([N+](C)(C)C)c1`, the result in [11] and in test [1] was inactive. For the same compound, the Potency result in test [2], in test [4], in [5], in test [6], in test [7] and in test [8] was “inactive” throughout. In addition, the Potency result in test [9] and in [10] was “inactive” each time.
As for `CCC(=O)c1ccc2c(c1)N(CCCN(C)C)c1ccccc1S2`, the compound was called inactive in test [11] and in test [1]. Besides, the Potency entry in [2] was “inactive”. Further, the Potency in test [5] is 8.91 µM (active); in test [6], 11.2 µM (active); in [7] it was 10 µM (active); in [8], 17.8 µM (active); in test [10], 5.01 µM (active).
As for `COCC(=O)O[C@]1(CCN(C)CCCc2nc3ccccc3[nH]2)CCc2cc(F)ccc2[C@@H]1C(C)C`, the outcome in test [11], in test [1] and in [3] was inactive. In addition, in test [2], the Potency entry is “inactive”. Moreover, the Potency in test [5] was 2.24 µM (active); in test [6] it was 0.141 µM (active); in test [7], 3.16 µM (active); in test [8] it was 8.91 µM (active); in test [9] it was 1.26 µM (active); in test [10] it was 0.501 µM (active).
Consider `CCN1CCC[C@H]1CNC(=O)c1c(O)c(Cl)cc(Cl)c1OC`, for which the Potency result in test [2], in test [4], in test [5], in [6], in test [7] and in test [8] was “inactive” throughout. Moreover, the Potency result in test [9] is “inactive”.
As for `Brc1c(NC2=NCCN2)ccc2nccnc12`, the result in [11] and in [1] was inactive. Further, the Potency entry in test [2], in [8] and in test [9] was “inactive” each time.
`CCCNC(C)C(=O)Nc1ccccc1C` (configuration not stated): the Potency entry in test [2], in test [4], in test [5], in test [7], in test [8] and in test [9] was “inactive” in each case.
In the case of `Nc1c2c(nc3ccccc13)CCCC2O` (configuration not stated), the Potency result in test [2], in test [5], in test [8] and in test [9] was “inactive” in each case. Further, the call in test [3] was inactive.
Take `COc1ccc([C@@H]2Sc3ccccc3N(CCN(C)C)C(=O)[C@@H]2OC(C)=O)cc1`: the Potency result in [2], in test [4] and in test [8] was “inactive” in each case. For the same compound, the Potency in test [10] is 7.08 µM (active).
For `CN(C)CC[C@@H](c1ccc(Br)cc1)c1ccccn1`, the Potency result in test [2], in [4] and in test [8] was “inactive” each time. Also, the Potency in test [10] was 1 µM (active).
In the case of `OCCN1CCN(CC/C=C2/c3ccccc3Sc3ccc(C(F)(F)F)cc32)CC1`, the Potency entry in test [2] was “inactive”. Also, the call in test [3] was inactive. Besides, the Potency in test [5] was 2.51 µM (active); in test [6], 2.24 µM (active); in test [7], 2.51 µM (active); in test [8], 12.6 µM (active); in test [9] it was 7.94 µM (active); in test [10], 1.58 µM (active).

The record behind these values is PubChem BioAssay (NCATS).
